Compound activity from PubChem.
This is a sample that favours compounds with a hit; in the whole collection about 5.9% have one here.
GLP-1R inv ag – inverse agonists of human GLP-1 receptor. P43220. HEK293 GLP-1R CRE-luciferase, luminescence, 24 h; GLP-1R form is constitutively active. Potency, µM (top dose mostly 38.3 µM), inactives show at the top dose activity change, negative = inhibition, actives largely listed as inhibitors. 410,000 tested, 1.6% active. AID 624417; further: on the % scale 0 is the no-effect control and ±100 the full control effect; nearly all actives have a fitted effect of over 55% in size
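HEK293 cells stably co-expressing constitutively active GLP-1R and a cAMP-responsive luciferase reporter were seeded in DMEM with 10% Nu serum, given compounds after 12 h, and incubated 24 h at 37 deg C. Luminescence was then read.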
HEK293 tox – cytotoxicity counter-screen for GLP-1 receptor inverse agonists | Potency, µM (top dose mostly 38.3 µM), without a hit: at the top dose activity change, negative = inhibition, actives largely listed as inhibitors | 410,000 tested, 0.13% active | HEK293 cAMP-luciferase reporter cells, luminescence, 24 h | AID 624418;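 further: loss of luciferase light is scored as toxicity; on the % scale 0 is the no-effect control and ±100 the full control effect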
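1536-well qHTS counterscreen of the MLSMR; 200 cells/uL, 12 h pre-incubation, 23 nL cpd, 24 h at 37 deg C 5% CO2, luciferase detection reagent, 12 min RT, luminescence. Inhibition = undesired.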
Gal4-VP16 FLuc – counter-screen for ROR gamma inhibitors: Gal4-VP16 reporter. Drosophila S2 Gal4-VP16 UAS-luciferase, luminescence, 20 h. Potency, µM (series often up to 53.6 µM), without a hit: at the top dose activity, negative = inhibition, hits mostly inhibitors. 310,000 tested, 3.5% active;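 further: Gal4-VP16 expression switched on by copper sulfate through the metallothionein promoter; on the % scale 0 is the no-effect control and ±100 the full control effect; nearly all actives have a fitted effect of over 50% in size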
RORg inh – blocks mouse ROR gamma transcriptional activity | P51450 | Drosophila S2 Gal4-RORgamma UAS-luciferase reporter, 20 h | Potency, µM (series often up to 53.6 µM), without a hit: at the top dose activity change, negative = inhibition, hits mostly inhibitors | 310,000 tested, 5.4% active | AID 2551; further: on the % scale 0 is the no-effect control and ±100 the full control effect; nearly all actives have a fitted effect of over 60% in size
Target sequence (P51450 whole entry, looked up, the tested form may be a part): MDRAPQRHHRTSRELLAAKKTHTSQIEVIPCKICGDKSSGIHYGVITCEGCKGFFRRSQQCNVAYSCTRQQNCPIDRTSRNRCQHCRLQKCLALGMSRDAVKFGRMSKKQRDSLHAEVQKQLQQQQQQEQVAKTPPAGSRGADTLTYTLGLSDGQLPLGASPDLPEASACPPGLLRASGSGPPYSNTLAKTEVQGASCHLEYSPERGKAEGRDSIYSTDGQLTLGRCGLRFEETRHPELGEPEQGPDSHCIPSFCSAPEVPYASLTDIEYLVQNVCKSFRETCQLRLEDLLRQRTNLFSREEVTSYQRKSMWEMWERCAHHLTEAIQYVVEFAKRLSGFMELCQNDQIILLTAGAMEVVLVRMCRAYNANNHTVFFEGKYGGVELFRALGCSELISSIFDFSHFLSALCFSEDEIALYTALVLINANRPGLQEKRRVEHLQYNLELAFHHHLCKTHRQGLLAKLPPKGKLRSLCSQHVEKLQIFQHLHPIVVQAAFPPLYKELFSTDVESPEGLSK
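Schneider cells (Drosophila), stable Gal4 DBD–ROR gamma + UAS-luc; 1 hr cmpd preincubation; Cu2+ induction 700 uM final; 20 hr ambient; luminescence.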
GLP-1R agonist – GLP-1 receptor (human) agonism; 380,000 tested, 0.007% active; AID 624172; P43220; Potency, µM (doses to about 45.6 µM), without a hit: at the top dose activation, actives largely listed as activators; HEK293 GLP-1R CRE-luciferase, luminescence, 4-6 h; cells express a hypersensitive GLP-1R form; further: % of control where 0% means no effect
The depositor's hits bear a star; ? = inconclusive; / = no result given; [ ] = remark or other dose. The call rests on the fitted dose curve; in most records, active means well fitted curve in the direction sought with a large enough effect; inconclusive means small, poorly fitted or top-dose-only effect, or another doubt; inactive means no such curve, though single readings can be large; an effect the other way counts as inactive or inconclusive. Potency means the concentration at half of the fitted maximal effect.

SMILES	GLP-1R inv ag	HEK293 tox	Gal4-VP16 FLuc	RORg inh	GLP-1R agonist
Cc1ccc(C)c(N2CCN(C(=O)CCCN3C(=S)NC(C)(C)CC3C)CC2)c1 (configuration not stated)	11µM*	?	4.5µM*	5.6µM*	7%
CCn1ccc2cc(S(=O)(=O)N3CCCN(C(=O)Nc4ccc(C)cc4Cl)CC3)ccc21	-13%	0%	/	/	15%
c1ccc(Nc2ncnc3ccc(-c4cccnc4)cc23)cc1	/	/	-13%	3%	/
CCN(Cc1ccccc1)S(=O)(=O)c1ccc(C(=O)Nc2nnc(-c3ccccc3OC)o2)cc1	?	-24%	0.35µM*	0.2µM*	-13%
COc1cc(-c2noc(-c3ccc(NCCc4ccccc4)c([N+](=O)[O-])c3)n2)cc(OC)c1OC	13%	2%	/	/	/
CCOC(=O)c1c(C)[nH]c(C)c1S(=O)(=O)N1CCC(C(=O)Nc2ccc(C)cn2)CC1	3%	-6%	/	/	/
Cc1cc(C)cc(NC(=S)NCc2cccs2)c1	?	-19%	11µM*	2.2µM*	0%
COc1cc(CNn2c(C)n[nH]c2=S)cc(Cl)c1OCc1ccccc1	-16%	-2%	-15%	7.9µM*	7%
COc1ccc(C(=O)CC(=O)C(=O)Nc2cc(OC)ccc2OC)cc1	16%	-3%	0%	?	11%
O=C(CCCN1C(=O)/C(=C/c2ccccc2Cl)SC1=S)NNC(=O)c1cccnc1	-11%	-16%	-14%	17%	-9%
CCc1cc(-c2oncc2-c2ccc(OC)cc2)c(O)cc1OC	/	/	14µM*	?	/
OCC1(Cc2cccc(Cl)c2)CCCN(Cc2ccc3cc(F)ccc3n2)C1 (configuration not stated)	13µM*	-4%	-1%	3%	19%
Cc1cc(C)cc(-n2ccnc2SCC(=O)Nc2ccc3c(c2)OCCO3)c1	?	13%	-11%	-1%	2%
Cc1ccc(/C=N/Nc2cc(C)nc(NCc3ccccc3)n2)cc1	2.8µM*	-15%	?	20µM*	14%
COc1cc(/C=N/Nc2cccc3cccnc23)cc(OC)c1O	-13%	?	?	10µM*	11%
CCCSc1ncc(Cl)c(C(=O)Nc2scc(-c3ccc(C)cc3)c2C(=O)OCC)n1	1%	2%	/	/	/
Cc1nc(NCc2ccccc2)c2nc(-c3ccccc3)n(CCCN(C)C)c2n1	/	/	-7%	-19%	/
CCC(=O)Nc1ccc(Cl)c(NC(=S)NC(=O)c2ccco2)c1	45%	-2%	?	36%	12%
Cc1cccc(NC(=S)NCCSc2ccc(Cl)cc2)c1	?	?	7.1µM*	3.2µM*	15%
CC1(C(=O)Nc2ccc(Cl)c(Cl)c2)CCN1C(=O)CC1CCCC1 (configuration not stated)	14µM*	1%	/	/	5%
COc1ccc(Nc2nc(Nc3ccc(OC)cc3)nc(-n3[nH]c(=O)c(C)c3C)n2)cc1	?	?	4µM*	1.3µM*	2%
COc1ccccc1/C=C/C(=O)NCC(=O)N/N=C/c1cc(Br)ccc1OC	?	-23%	-24%	13µM*	-15%
COc1ccc(C2CC(=O)C=C3c4ccc(OC)cc4CCC32)cc1 (configuration not stated)	2%	3%	/	/	0%
S=c1[nH]nc(-c2ccc(Br)o2)n1Cc1ccccc1	?	2%	13µM*	6.3µM*	0%
COc1ccc(C(=O)CC(=O)C(=O)Nc2c(C)cccc2C)cc1	?	-5%	5.6µM*	6.3µM*	-6%
SMILES	GLP-1R inv ag	HEK293 tox	Gal4-VP16 FLuc	RORg inh	GLP-1R agonist
Cc1oc(-c2ccccc2)nc1Cn1c(=O)cc(-c2ccccc2)c2c(C)nn(C)c21	1%	8%	/	/	/
O=C(CCNC(=O)c1ccccc1Cl)Nc1nc(-c2ccc(F)cc2)cs1	-15%	-5%	-1%	?	-7%
Cc1ccc(-c2ocnc2C(=O)Nc2ccccc2NC(=O)c2ccccn2)cc1	?	1.1µM*	11µM*	1.6µM*	13%
CCCCC(=O)Oc1ccccc1C1SCc2cc(C)c(C)cc2CS1	-33%	5%	-4%	-12%	-4%
CCOC(=O)c1ccc(N2C(=O)c3n[nH]c(-c4ccco4)c3C2c2ccc([N+](=O)[O-])cc2)cc1 (configuration not stated)	7.1µM*	?	-14%	0%[10 µM]	-10%
O=C(O)c1ccc(N2CCc3ccccc32)c([N+](=O)[O-])c1	28%	-2%	9%	14%	0%
Cc1ccc2cccnc2c1	/	/	1%	-12%	/
CCCCn1c(=O)c2ccccc2n2c(=S)[nH]nc12	4%	1%	?	10µM*	-1%
CCCCN(CC)CCNC(=O)Cn1c(=O)c2cccn2c2cccnc21	3%	24%	/	/	/
Fc1ccc(CCNC(=S)Nc2ccc(F)c(Cl)c2)cc1	?	?	?	7.1µM*	0%
COc1cccc([C@@H]2Oc3ccc(Br)cc3C[C@H]2O)c1	/	/	-5%	26%	/
COc1ccccc1-n1c(-c2ccccc2)n[nH]c1=S	-34%	17%	?	7.1µM*	5%
COCCOC1CCN(C(=O)c2cc(COc3ccc(-n4cncn4)cc3)on2)CC1	8%	5%	3%	2%	-3%
O=C(O)COc1ccccc1/C=N/NC(=O)CSc1nnc(SCc2ccc(Cl)cc2)s1	?	-32%	-8%	-4%	-5%
CCNC(=S)NNC(=O)c1ccccc1Cl	0%	-12%	14µM*	3.2µM*	3%
CC(C)SC1=NC(C)(C)C=C(/C=C/c2c(Cl)cccc2Cl)N1	2.8µM*	-6%	3%	?	-13%
COc1ccc(-c2n[nH]c(C)c2-c2cnn(-c3ccccc3)c2)c(O)c1C	?	-2%	?	11µM*	-18%
COC(=O)CS	/	/	4%	0%	/
Cc1ccccc1NC(=S)N(Cc1ccccc1)Cc1cccs1	4%	-1%	-9%	10µM*	4%
C/C(=N\NC(=S)NC1CCCCC1)c1cccs1	?	?	0.79µM*	?	9%
CN1CCN(c2ncc3nc(-c4cn(C)c5ccccc45)c(=O)n(CCC#N)c3n2)CC1	/	/	?	-33%	/
CCSc1nc2sc3c(c2c(=O)[nH]1)CC(C)(CC)OC3 (configuration not stated)	5%	-12%	-16%	13%	-10%
COC(=O)N[C@H](C[N+](=O)[O-])C(C)(C)C	/	/	0%	7%	/
CCOCCCn1c(=S)[nH]c2ncccc2c1=O	27%	-4%	?	10µM*	-9%
CCOC(=O)COc1ccc(S(=O)(=O)NCc2cccnc2)cc1	-6%	-3%	1%	-14%	-1%
CNC[C@@H](Cc1ccccc1)NC[C@@H](CC1CCCCC1)NCCCc1ccccc1	1%	13%	?	?	-21%
Cc1nn(-c2ccccc2)c(N2CCCC2)c1/C=N/NC(=S)Nc1ccc(F)cc1	?	-21%	/	/	12%
